# PLK1 PBD inh: PLK1 (human) polo-box domain binding inhibition; P53350; 360,000 compounds, 2.8% hits; Plk1 PBD binding of FITC phosphopeptide, fluorescence polarization; Potency, µM, inactives show max response, negative = inhibition, most hits filed as inhibitors; note: series mostly up to about 57 µM; % is set by controls: 0 for no effect and ±100 for the full control effect; nearly all actives have a fitted effect of over 65% in size
# PKM2 act: activators of human pyruvate kinase M2. P14618. purified PKM2, Kinase-Glo ATP luminescence, activation; response scale: 0% is enzyme alone, no compound. Potency, µM (highest dose often 57.5 µM), for the others: top-dose activation, actives largely listed as activators. 260,000 compounds, 0.34% hits; note: % is set by controls: 0 for no effect and ±100 for the full control effect; nearly all actives have a fitted effect of over 55% in size
#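 Purified hPK-M2 (>95%) run at intermediate activity with 0.1 mM ADP and 0.5 mM PEP in 50 mM imidazole pH 7.2, KCl, MgCl2; 1 h room temperature. ATP formed read by Kinase-Glo luminescence; normalized to uninhibited and no-enzyme controls.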
# Mito fusion yeast: mitochondrial division inhibition or fusion activation; S. cerevisiae fusion-defective mutant growth rescue, CellTiterGlo 48 h; Potency, µM (doses to about 46.1 µM), without a hit: at the top dose growth rescue (activation), most hits filed as activators; 320,000 compounds, 0.23% hits; AID 485298; note: % of control where 0% means no effect; nearly all actives have a fitted effect of over 45% in size
#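 Luminescent cell viability in 1536-well qHTS format served as the measure of rescued growth in ts fusion-mutant S. cerevisiae cultured on non-fermentable YPEG for 48 hours at 37C.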
# GLS inhibitor: glutaminase GLS (human) inhibition; GLS enzymatic activity, qHTS titration; Potency, µM (highest dose often 45.5 µM), without a hit: top-dose activity change, negative = inhibition, actives largely listed as inhibitors; 410,000 compounds, 0.21% hits; note: % is set by controls: 0 for no effect and ±100 for the full control effect
# Target sequence (O94925 whole entry, looked up): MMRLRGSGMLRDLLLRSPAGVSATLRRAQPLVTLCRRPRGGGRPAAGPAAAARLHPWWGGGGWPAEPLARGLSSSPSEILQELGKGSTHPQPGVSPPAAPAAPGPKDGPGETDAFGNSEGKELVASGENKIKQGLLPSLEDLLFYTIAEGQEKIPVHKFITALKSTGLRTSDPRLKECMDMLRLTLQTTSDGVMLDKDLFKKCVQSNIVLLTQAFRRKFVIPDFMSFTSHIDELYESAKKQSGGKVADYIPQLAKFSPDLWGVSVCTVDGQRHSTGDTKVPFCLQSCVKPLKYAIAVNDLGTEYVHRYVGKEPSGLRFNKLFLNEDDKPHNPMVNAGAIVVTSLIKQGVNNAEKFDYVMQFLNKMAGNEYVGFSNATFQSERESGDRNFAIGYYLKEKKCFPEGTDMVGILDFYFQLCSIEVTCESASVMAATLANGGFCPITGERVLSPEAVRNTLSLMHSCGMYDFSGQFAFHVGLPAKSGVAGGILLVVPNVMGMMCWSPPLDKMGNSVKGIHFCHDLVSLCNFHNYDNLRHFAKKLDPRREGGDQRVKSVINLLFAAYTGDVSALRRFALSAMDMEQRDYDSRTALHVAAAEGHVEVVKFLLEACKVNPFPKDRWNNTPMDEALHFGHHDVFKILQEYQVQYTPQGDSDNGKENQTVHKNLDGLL
#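 Human kidney-isoform GLS in 45 mM KH2PO4 pH 8.2, 0.02% Tween-20, with compound, started with 1mM L-Glutamine (added stock). Glutamate oxidase/HRP/Amplex red coupled fluorescence read at start and after 30 min at RT.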
# VDR inhibitor: inhibitors of human vitamin D receptor; P11473; VDR-SRC2-3 peptide fluorescence polarization, 2 h; Potency, µM, for inactives: max response, negative = inhibition, usual class: inhibitors; 400,000 compounds, 0.93% hits; note: % is set by controls: 0 for no effect and ±100 for the full control effect
#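 Signal is fluorescence polarization, reporting how far test compounds block the interaction of VDR with the SRC2-3 coregulator peptide after a 2 h room-temperature incubation.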
# GCN5L2 inh: blocks human GCN5L2 histone acetyltransferase. Q92830. GCN5L2 HAT assay, ThioGlo1 CoA-SH fluorescence. Potency, µM (doses to about 58.9 µM), for the others: at the top dose activity change, negative = inhibition, usual class: inhibitors. 390,000 compounds, 0.21% hits; note: % is set by controls: 0 for no effect and ±100 for the full control effect
#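 qHTS, 1536-well. 20nM enzyme, pH 7.5 HEPES/EDTA/Tween-20 buffer; 15 min compound preinc., RT. Start: 75uM H3(1-25), 70uM AcCoA, 50uM ThioGlo1. Read Ex340/Em540 at t=0 (autofluorescence flag) and t=20 min.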
# The depositor's hits bear a star; ? = inconclusive; nt = no result shown; ! = a repeat was not active. In the library only some 3.4% were active in any assay of this set; here they are far more common. Calls come from the whole dose curve; as a rule, active = well fitted curve in the direction sought with a large enough effect; inconclusive = small, poorly fitted or top-dose-only effect, or another doubt; inactive = no such curve, though single readings can be large; an effect the other way counts as inactive or inconclusive. Potency is the fitted concentration of half-maximal effect.
SMILES,PLK1 PBD inh,PKM2 act,Mito fusion yeast,GLS inhibitor,VDR inhibitor,GCN5L2 inh
O=C(CN1C(=O)C2C3C=CC(C4CC34)C2C1=O)Nc1cccc2ncccc12 (stereo unspecified),30µM*,3%,9%,2%,-15%,0%
COC(=O)c1cc(C(=O)c2cccc(Cl)c2Cl)cn1C,1%,25µM*,4%,3%,-12%,11%
COc1cc(CN2CC(=O)N(c3cc(Cl)ccc3C)C2=S)cc(OC)c1OC,15µM*,nt,-6%,26%,?,-1%
CC(C)C[C@@H](CC(=O)N[C@@H](CCCN)CC(=O)N[C@@H]1CCNC[C@H]1C(=O)N[C@H](CC(=O)N[C@@H](CCC(=O)O)CC(=O)O)Cc1c[nH]c2ccccc12)NC(=O)[C@@H]1CCCC[C@H]1N,nt,nt,nt,nt,-4%,nt
O=C(O)Cc1ccccc1C(=O)O,3%,-4%,-1%,-3%,-5%,1%
CCCCNC(=O)c1sc(=S)n(-c2ccccc2OC)c1N,27µM*,2%,7%,?,-3%,-9%
O=c1oc2c(CN3CCN(CCO)CC3)c(O)ccc2cc1-c1ccccc1,nt,nt,nt,7%,0%,32µM*
Cc1ccc(NC(=O)CSc2ncn(-c3ccccc3)n2)cc1C,1%,9%,5%,-2%,-9%,-2%
CC1=NN(c2ccc(C(=O)O)cc2)C(=O)/C1=C\c1ccc(OC(=O)c2cccs2)cc1,0.75µM*,-7%,-2%,?,?,?
CCOc1ccc(C2c3cc(OCC)c(OCC)cc3CC(=O)N2c2ccc(C(=O)O)cc2)cc1OCC (stereo unspecified),nt,nt,nt,10%,6%,-6%
O=S(=O)(c1ccc2c(c1)OCCO2)N1CCNCC1,0%,0%,-2%,-8%,-19%,0%
CC(O)CN(C)C (stereo unspecified),nt,nt,nt,1%,-5%,-9%
COC(=O)[C@]12CCCCC=C1N(Cc1ccco1)C(=O)[C@H](CC(=O)NCc1ccccc1)C2,-5%,nt,nt,0%,nt,nt
CCC(CC)C(=O)Oc1c(Sc2ccccc2[N+](=O)[O-])c(C)nn1C(C)(C)C,-4%,-17%,3%,4%,9%,-9%
CCN(CC(F)(F)C(F)F)S(=O)(=O)c1ccc(NC(=O)OC)cc1,3.8µM*,2%,3%,?,?,-27%
C[C@@H]1CN([C@@H](C)CO)C(=O)CCCn2nncc2CO[C@@H]1CN(C)C(=O)Nc1ccnc(N2CCOCC2)c1,-3%,nt,nt,3%,nt,nt
CCC(=O)NC(=S)Nc1cccc(NC(=O)c2ccccc2Cl)c1,27µM*,-12%,-1%,-11%,-6%,-3%
COc1ccc(Cl)cc1NC(=S)N1CCN(c2ccccn2)CC1,-7%,-1%,-6%,21%,-4%,-1%
O=C(c1ccc(Cl)c(S(=O)(=O)NCc2ccco2)c1)N1CCN(c2ccccc2F)CC1,27µM*,1%,-3%,12%,-10%,0%
CC1=NN(c2ccccc2)C(=O)C1C(=S)SC1CC(=O)NC1=O (stereo unspecified),11µM*,nt,nt,12%,nt,nt
CC(=O)N/N=C/c1cc(C(C)C)cc(/C=N/NC(C)=O)c1O,21µM*,9%,-11%,14%,-10%,-9%
COc1ccc(NC(=O)CSc2nnc3ccc(-c4ccncc4)nn23)cc1OC,-19%,2%,-24%,5%,-19%,10%
Cc1cc(/C=C2\C(=N)N3N=C(C(C)C)SC3=NC2=O)c(C)n1Cc1ccccc1,-4%,-2%,-1%,11%,-1%,-8%
O=C(CCN1C(=O)/C(=C/c2cccs2)SC1=S)Nc1ccc(O)cc1,1%,4%,-5%,0%,-11%,-6%
CC1/C=C/C=C/C=C/C=C/C=C/C=C/C=C/C(OC2OC(C)C(O)C(N)C2O)CC2O[C@@](O)(CC(O)CC(O)C(O)CCC(O)CC(O)CC(=O)OC(C)[C@H](C)C1O)CC(O)C2C(=O)O (stereo partly specified),nt,nt,nt,nt,50µM*,-23%
SMILES,PLK1 PBD inh,PKM2 act,Mito fusion yeast,GLS inhibitor,VDR inhibitor,GCN5L2 inh
Cc1cccc(NS(=O)(=O)c2ccc3c(c2)n(C)c(=O)n3C)c1C,nt,nt,-5%,9%,18%,2%
C[C@H](c1ccccc1)N1C[C@H](COCc2ccccc2)Oc2cc(N3CC[C@@H](O)C3)ccc2S1(=O)=O,-4%,nt,nt,1%,nt,nt
COc1ccc(C)cc1NS(=O)(=O)c1ccc2c3c(cccc13)C(=O)N2,nt,nt,nt,10%,-114%,-8%
C[C@H](NC(=O)c1[nH]cnc1C(=O)Nc1ccc(CNC(=O)OC(C)(C)C)cc1)C(=O)OC(C)(C)C,21µM*,2%,-4%,3%,?,3%
CCC(=O)N1CCCC(C)(C(=O)NS(=O)(=O)c2cccs2)C1 (stereo unspecified),1%,nt,nt,15%,nt,nt
COCCN(C(=O)CSc1nc2ccccc2s1)c1c(N)n(Cc2ccccc2)c(=O)[nH]c1=O,?,nt,nt,7%,79µM*,nt
O=C(CSc1nc(-c2ccc(F)cc2)nc2c1Cc1ccccc1O2)Nc1cccc(C(=O)O)c1,11µM*,?,-3%,-24%,4%,13µM*
Cc1ccc(OCCn2nnc3sc4c(c3c2=O)CCC(C(C)(C)C)C4)cc1 (stereo unspecified),nt,nt,nt,-3%,5%,-27%
C=CCSc1nc2c(c(=O)[nH]c(=O)n2C)n1C(C)C,27µM*,-22%,0%,6%,-30%,-3%
Cc1cc(=O)n2nc(N3CCCC(C(=O)NC4CCC(C)CC4)C3)sc2n1 (stereo unspecified),-11%,nt,3%,-1%,-10%,-15%
O=C(NC(=S)Nc1ccc(S(=O)(=O)N2CCCCC2)cc1)c1ccc(Cl)cc1,-14%,1%,1%,1%,-8%,-3%
Nn1c(SCc2cn3cc(Cl)ccc3n2)nnc1-c1ccncc1,11µM*,17%,0%,-14%,?,-9%
COC(=O)[C@@]1(Cc2ccccc2)[C@H]2c3cc(C(=O)N(C)C)n(Cc4nc5ccccc5[nH]4)c3C[C@H]2CN1C(=O)c1ccccc1,nt,3%,nt,nt,nt,nt
CC(=O)n1c(-c2ccccc2)c(-c2ccccc2)n(C)c1=O,-4%,nt,nt,32µM*,-4%,nt
O=C(c1cccs1)N1CCCC(c2nc3c(nnn3Cc3cccc(Cl)c3)c(=O)[nH]2)C1 (stereo unspecified),-11%,12%,1%,3%,19%,-2%
